# Screening results as filed in PubChem.
# AF4-AF9 inh – MLL-AF4/AF9 protein interaction inhibition; P42568; AlphaScreen, biotin-AF4 peptide binding to FLAG-AF9; inhibition, % at 10 µM; hit rate 0.47% among 350,000;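 active means every replicate reaching a set inhibition limit, whatever the replicate mean, cut at about 25% in these data; inconclusive means mean inhibition reaches that limit but some replicates miss it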
# Ecoli rRNA inh – inhibitors of bacterial rRNA selective over humanized ribosomes | AID 720706 | GFP signal change (wild-type ribosome), % (test concentration not listed) | E. coli WT GFP vs humanized-ribosome RFP mutants, fluorescence, 24 h; stronger effect = lower value; DMSO median 0, no signal -100 | hit rate 1.6% among 350,000;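 active means significant combined selectivity score with lowered wild-type GFP, culture density cut under 30%, mutant RFP and density less affected; inactive means any of these conditions unmet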
# RAD52 inh – blocks human RAD52 DNA annealing; hit rate 0.46% among 360,000; AID 651710; P43351; inhibition, % at 18.7 µM; recombinant RAD52 DNA annealing, FRET fluorescence;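 active means every replicate showing at least 50% inhibition; inconclusive means mean inhibition at least 50% but not in every replicate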
# Target sequence (P43351 whole entry, looked up): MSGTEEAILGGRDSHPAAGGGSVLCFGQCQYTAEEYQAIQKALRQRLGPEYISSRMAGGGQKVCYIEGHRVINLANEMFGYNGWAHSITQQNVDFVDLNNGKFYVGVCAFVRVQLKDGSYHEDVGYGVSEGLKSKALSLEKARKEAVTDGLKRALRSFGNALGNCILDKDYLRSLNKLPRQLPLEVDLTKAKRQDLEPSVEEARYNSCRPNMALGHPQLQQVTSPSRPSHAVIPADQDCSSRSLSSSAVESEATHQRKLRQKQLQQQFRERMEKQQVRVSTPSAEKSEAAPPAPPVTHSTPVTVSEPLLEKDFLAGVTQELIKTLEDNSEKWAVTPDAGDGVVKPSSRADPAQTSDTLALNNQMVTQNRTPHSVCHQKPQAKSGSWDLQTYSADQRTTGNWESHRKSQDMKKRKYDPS
# NSD2 HMT inh – NSD2 (human) methyltransferase inhibition. hit rate 0.54% among 310,000. NSD2 peptide methylation, AlphaScreen, 120 min. O96028. AID 743445. inhibition, % at 12.5 µM; in the data active means inhibition above about 50%
# CASP6 VEID inh – caspase-6 (human) enzyme inhibition. AID 686996. hit rate 0.53% among 350,000. purified caspase-6, Z-VEID-R110 cleavage fluorescence. inhibition, % at 12.5 µM;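 active means mean inhibition across replicates at least about 35%, with every replicate also reaching that limit, limit read from the data; inconclusive means only one of the two criteria met; inactive means neither criterion met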
# Target sequence (P55212 24-179 limits assumed): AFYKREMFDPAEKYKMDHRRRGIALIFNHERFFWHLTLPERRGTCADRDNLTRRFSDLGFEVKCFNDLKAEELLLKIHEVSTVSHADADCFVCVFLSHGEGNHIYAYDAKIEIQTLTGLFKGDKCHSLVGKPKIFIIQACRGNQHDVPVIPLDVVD
# Target sequence (P55212 194-293 limits assumed): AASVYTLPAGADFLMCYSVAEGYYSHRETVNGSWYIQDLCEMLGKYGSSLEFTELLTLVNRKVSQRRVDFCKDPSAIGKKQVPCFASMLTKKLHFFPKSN
# AID977621 – growth inhibition of wild-type GFP E. coli, dose response, H69 mutant RFP, cherry-pick. 1,900 tested, under 10 active. shares compounds with Ecoli rRNA inh. E. coli wild-type GFP strain growth, fluorescence, 24 h. AID 977621. activity change, negative = inhibition at 50 µM;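 active means Wild-type ribosome reporter drop at least double the humanized mutant ribosome reporter drop, growth loss under a set limit; inconclusive means no clear call, values can overlap the other calls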;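 further: wild-type GFP and H69 mutant RFP strains grown together 50/50 in each well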
# AID977628 – growth of wild-type and h24-humanized E. coli strains – h24 mutant RFP vs wild-type GFP, cherry-pick, dose response | shares compounds with Ecoli rRNA inh | E. coli WT GFP strain growth, fluorescence, 24 h | activity change, negative = inhibition at 50 µM | 1,900 tested, under 10 active | AID 977628;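 active means compound lowering the normal-ribosome reporter at least twice as much as the humanized-ribosome reporter, growth loss under a set limit; inconclusive means no clear call, values can overlap the other calls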;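 further: wild-type GFP and h24 humanized RFP strains co-cultured 1 to 1 per well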
# A number is an active result; – = inactive; ? = inconclusive; · = no result given; ! = not confirmed by another sample. This is a sample that favours compounds with a hit; in the whole collection about 2.5% have one here.
SMILES,AF4-AF9 inh,Ecoli rRNA inh,RAD52 inh,NSD2 HMT inh,CASP6 VEID inh,AID977621,AID977628
CC(=O)N1CCCCN2[C@H](C1)[C@H](c1ccc(-c3ccncc3)cc1)[C@@H]2CO,–,–,–,·,–,·,·
C[C@@H]1CCCCO[C@H](CN(C)S(=O)(=O)c2cccs2)[C@@H](C)CN([C@@H](C)CO)C(=O)c2cc(NS(=O)(=O)c3cccs3)ccc2O1,–,–,–,·,–,·,·
O=C(Nc1ccccc1)N[C@H]1CC[C@H](CCn2cc(-c3ccccc3F)nn2)O[C@H]1CO,–,–,–,·,–,·,·
CC(NC(=O)c1c(N)[nH]c(C(=O)c2ccccc2)c1-c1ccccc1Br)c1cccc2ccccc12 (centres undefined),–,-26,–,·,–,–,–
C[C@@H]1CCCCO[C@H](CN(C)CC2CCCCC2)[C@H](C)CN([C@H](C)CO)C(=O)c2cc(NS(=O)(=O)c3ccccc3)ccc2O1,–,–,–,·,–,·,·
Cc1nc(C(=O)NCC(=O)c2ccc(Cl)cc2)c(C(F)(F)F)o1,–,–,–,–,–,·,·
Fc1cccc(Cc2c(-c3ccco3)nc3c4ccccc4ccn23)c1,–,-21,–,·,–,–,·
COc1ccc(N2C(=O)C3C(c4ccc(C(=O)O)cc4)NC(Cc4ccccc4)(C(=O)O)C3C2=O)c([N+](=O)[O-])c1 (centres undefined),–,-19,–,–,–,–,–
Cc1noc(C)c1S(=O)(=O)N(Cc1ccccc1)C(C)C,·,-19,–,–,–,–,–
CCC(=O)N1CC2(CCN(Cc3ccccc3Cl)CC2)c2c([nH]c3cc(OC)ccc23)[C@H]1CO,–,–,–,·,–,·,·
CSc1ccccc1NC(=O)c1ccccc1N(Cc1ccccc1)S(C)(=O)=O,–,-24,–,–,–,–,·
COC(C(=O)Nc1ccnn1C1CCN(Cc2ccc(Cl)s2)CC1)c1ccccc1 (centres undefined),–,-22,–,–,–,–,–
O=C(C[C@H]1CC[C@H](NS(=O)(=O)c2ccc(F)cc2)[C@@H](CO)O1)NCCc1ccncc1,–,–,–,·,–,·,·
O=C(NCc1cccnc1)C1CCN(S(=O)(=O)c2cc([N+](=O)[O-])ccc2Cl)CC1,–,-3.1,–,–,–,–,–
Cc1noc(C)c1NC(=O)Nc1ccc2c(c1)C(=O)N([C@H](C)CO)C[C@H](C)[C@@H](CN(C)C(=O)Nc1cccc3ccccc13)O2,–,–,–,·,–,·,·
CCN(CC)CC(=O)Nc1ccc(-c2ccc(NC(=O)CN(CC)CC)c(OC)c2)cc1OC,–,-23,–,·,–,–,·
Cc1cccc(-c2cc3nc4c(c(N5CCOCC5)n3n2)CCCC4)c1,–,-32.6,–,–,–,–,?
O=C(C[C@@H]1C=C[C@H](NC(=O)c2ccccn2)[C@@H](CO)O1)NCc1cccc(F)c1,–,–,–,·,–,·,·
COc1cc2c(cc1OC)CN(CC(=O)Nc1ccc(F)cc1F)CC2,–,–,–,–,–,·,·
CCNC(=O)Nc1ccc2c(c1)C(=O)N(C)[C@H]1CC[C@@H](CC(=O)NCc3ccc(F)cc3)O[C@H]1CO2,–,–,–,·,–,·,·
CC(=O)Nc1ccc2c(c1)CC(=O)N(C)C[C@H](C)[C@H](CN(C)C(C)=O)O2,·,–,·,·,·,·,·
COC(=O)CN1C(=S)N(c2ccc(F)cc2)C(=O)C1CC(=O)Nc1ccc(OC)cc1 (centres undefined),·,-22,–,–,–,·,–
O=C(COc1ccccc1Cl)Nc1nc(-c2ccncc2)cs1,–,-20.4,–,–,–,–,–
O=C(CN1CCc2ccccc2C1)Nc1ccc(F)cc1F,–,-21,–,–,–,–,?
CNC[C@@H]1Oc2ccc(NC(C)=O)cc2CC(=O)N(C)C[C@H]1C,·,–,·,·,·,·,·
SMILES,AF4-AF9 inh,Ecoli rRNA inh,RAD52 inh,NSD2 HMT inh,CASP6 VEID inh,AID977621,AID977628
CCS(=O)(=O)N1CCN(c2ccnc3cc(Cl)ccc23)CC1,?,-21,–,–,–,–,·
C[C@@H]1CCCCO[C@@H](CN(C)C(=O)Nc2cccc3ccccc23)[C@@H](C)CN([C@@H](C)CO)C(=O)c2cc(NC(=O)Nc3cccc4ccccc34)ccc2O1,–,–,–,·,–,·,·
COc1ccc2c3c(n(C)c2c1)[C@H](CO)N(C(=O)Nc1ccc(F)cc1)CC31CCN(C(=O)CC2CC2)CC1,–,–,–,·,–,·,·
O=C(N[C@H]1CC[C@@H](CC(=O)N2CCCCC2)O[C@H]1CO)c1ccc2c(c1)OCO2,–,–,–,·,–,·,·
Cc1ccc(NC(=O)C2CCN(c3cnccn3)CC2)cc1,–,–,–,–,–,·,·
O=C(COc1ccc(Cl)cc1Cl)OCC(=O)c1ccc[nH]1,–,·,–,–,–,·,·
Cc1nc2ccccn2c1C(=O)Nc1ccc(Cl)cc1,–,-18,–,–,–,–,–
O=C(OC[C@@H]1[C@H]2c3ccccc3OC1(CO)N=C1SCCCN12)c1ccccc1,–,·,–,·,–,·,·
CCCNC(=O)[C@@H]1[C@@H](CO)[C@@H]2Cn3c(cccc3=O)[C@@H]2N1Cc1ccccc1Cl,–,–,–,·,–,·,·
CCCNC(=O)Nc1ccc2c(c1)C(=O)N(C)[C@H]1CC[C@H](CC(=O)NC3CCC3)O[C@@H]1CO2,–,–,–,·,–,·,·
Cc1nc(N2CCN(c3ccccc3)CC2)nc2c1C(=O)CC(c1ccccc1)C2 (centres undefined),·,·,·,–,·,·,·
O=C(N[C@H]1CC[C@@H](CCn2cc(-c3ccccn3)nn2)O[C@@H]1CO)c1cccnc1,–,–,–,·,–,·,·
N#Cc1nc(COc2cccc(Cl)c2)oc1N1CCCC1,?,-33,–,·,–,–,–
Cc1ccc(C2c3c(n[nH]c3C)C(=O)N2Cc2ccccc2)cc1 (centres undefined),–,–,–,·,–,·,·
Cc1noc(NS(=O)(=O)c2ccc(NC(=O)c3cc(-c4ccccc4Cl)nc4ccccc34)cc2)c1C,–,-24,–,–,–,–,·
CNC(=O)c1ccsc1NC(=O)c1ccc2c(c1)CCCC2,–,-26,–,·,–,?,·
O=C(Nc1cccc2ccccc12)c1ccc([N+](=O)[O-])o1,–,-19,–,–,–,?,·
COc1cccc(CN2[C@H](CO)[C@@H](c3ccccc3)C23CN(Cc2ccccc2)C3)c1,·,–,·,·,·,·,·
c1ccc2c(c1)CSc1ccccc1N2,–,-24,–,–,–,–,–
CN(C)C(=O)C[C@@H]1CC[C@H]2[C@H](COc3ccc(NC(=O)NCc4ccccc4)cc3C(=O)N2C)O1,–,–,–,·,–,·,·
COC(=O)c1c(C)oc(C)c1S(=O)(=O)NC(c1ccccc1)c1ccccc1,·,-35,–,–,–,–,·
C[C@@H]1CN([C@@H](C)CO)C(=O)c2cc(NC(=O)Nc3ccc4c(c3)OCO4)ccc2O[C@H]1CN(C)CC1CCCCC1,·,–,·,·,·,·,·
O=C(C1Cc2ccccc2CN1C(=O)c1ccccc1)N1CCN(c2ccccc2)CC1 (centres undefined),·,-22.5,–,–,–,–,–
